Test results taken from PubChem BioAssay AID1578 (Sanford-Burnham Center for Chemical Genomics, 2009).
Screen size: about 290,000 compounds; about 3,000 (1%) were called active. What follows is part of a selection rich in actives, with near analogues and random picks from the rest. Unmarked numbers belong to inactive results. No stated cut-off is given here; in the data, active means inhibition mostly above about 36% (no sharp cut-off); inactive means mostly below about 34%.

Assay: NOD1 signaling inhibitors, primary screen, cell-based, luminescence, uHTS (AID 1578);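 further: HEK-293T reporter cells stimulated with the NOD1 agonist gamma-tri-DAP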
Conditions: NOD1-driven NF-kB luciferase reporter cells, at 4 µM, active compounds read high

Compound	inhibition
O=C(Nc1ccc(S(=O)(=O)Nc2nccs2)cc1)c1ccc(F)cc1	-13.9%
CCn1c(CNc2ccc(Cl)cc2)nnc1SCC#N	-48.7%
CC(Cc1ccccc1)C(=O)NCc1ccncc1 (stereo not given)	-26.7%
CC1(C)Cc2c(sc3[nH]c(=S)n(Cc4ccccc4)c(=O)c23)CO1	-3.1%
CCOC(=O)Cc1nnc(NC(=O)CSc2nnc3c(n2)[nH]c2ccccc23)s1	19%
Fc1ccccc1/C=N/Nc1nc2ccccc2o1	-1.1%
COc1ccc(-c2csc(/C(C#N)=C\c3cccc([N+](=O)[O-])c3)n2)cc1	-40.1%
COc1ccc(CNc2cc(NCCCO)c([N+](=O)[O-])c3nonc23)cc1	48.5% (active)
CC(=O)c1ccc(N2CCN(S(=O)(=O)c3ccc4c5c3CC(=O)N5CC(C)S4)CC2)cc1 (stereo not given)	-20.1%
S=c1[nH]cnc2scc(-c3ccccc3)c12	-0.1%
CCC(=O)Nc1c2c(nn1-c1ccccc1)CSC2	-26%
O=C1/C(=C\c2ccc(O)cc2)SC(=S)N1Cc1ccccc1	-9.6%
CCOc1ccc(Nc2ccnc3cc(Cl)ccc23)cc1	5.9%
O=S(=O)(c1ccc2ccccc2c1)N(CC1CO1)c1ccccc1 (stereo not given)	-30.1%
Cc1ccc(S(=O)(=O)N(C)C)cc1NC(=O)C1CCCC1	18.4%
COc1ccc(NC(=O)Nc2nnc(-c3cccs3)s2)cc1	-3%
Cn1nnc2cc(NC(=O)Nc3cccc(C(F)(F)F)c3)ccc21	-5.1%
COc1ccc2c(c1)C(=O)C(=O)N2CC1COc2ccccc2O1 (stereo not given)	-10%
COC(=O)c1c(NC(=O)COC(=O)CNC(=O)c2ccco2)sc(C)c1C	-14.8%
O=C1c2cccnc2C(=O)N1c1cccc(-c2nc3ccccc3o2)c1	-23.4%
COc1ccc(CCNC(=O)C/C(C)=N/NC(=O)COc2ccc(C)cc2Br)cc1OC	39.1%
O=C(NCCOc1ccc(Cl)cc1)c1ccc2ccccc2n1	-22.8%
O=S(=O)(Nc1ccc(N=Nc2ccc(O)c3ccccc23)cc1)c1ccccc1	13%
CCn1c(=O)c(C(=O)Nc2ccsc2C(=O)OC)c(O)c2ccccc21	-28.8%

Compound	inhibition
COc1nc(OC)nc(Oc2ccc(Cl)cc2[N+](=O)[O-])n1	0.6%
Cc1ccccc1-c1cn(-c2ccccc2)c(=S)[nH]1	-24.2%
Cc1cccc(OC(C)C(=O)N2CCCN(C)CC2)c1C (stereo not given)	-5.8%
Cc1cc(NC(=O)CSc2cn(CCNC(=O)c3ccccc3)c3ccccc23)no1	11.3%
O=Cc1s/c(=N\S(=O)(=O)c2ccccc2)n(CCCCl)c1Cl	17.3%
CCCCCCNc1c([N+](=O)[O-])c(=O)sc2ccccc12	71% (active)
CN(C)CC(CCCCC(CN(C)C)C(=O)c1ccccc1)C(=O)c1ccccc1 (stereo not given)	-4.1%
COCCn1c(C)cc(C2=NNC(=Nc3ccccc3)SC2)c1C	-63.4%
C[C@@H](O)C1NC(=O)[C@H](CCCCN)NC(=O)c2cc([N+](=O)[O-])cc(I)c2NCCC[C@@H](C(N)=O)NC1=O (stereo not given in full)	-16%
c1ccc(-n2c(SCC3CCCCO3)nnc2-c2cnccn2)cc1 (stereo not given)	11.8%
O=C(C[n+]1cc(-c2ccc(F)cc2)n2c1CCC2)Nc1nc(-c2ccc(F)cc2)cs1	11.7%
CC(C)(C)c1ccc(C(=O)N/N=C/c2cccc(Cl)c2)cc1	72.3% (active)
CC1=NN(c2nc(-c3ccccc3)cs2)C(=O)C1	3.7%
CSc1nc2sc(-c3ccccc3)cc2c(=O)n1N	-13.6%
CCOc1ccc(/C(O)=C2/C(=O)C(=O)N(c3ncccn3)C2c2ccccc2)cc1 (stereo not given)	91.5% (active)
CCOC(=O)N1CCC(NC(=O)CN2C(=O)CSc3nc(C)cc(C)c32)CC1	-2.4%
Cc1ccc(-c2nnn(Cc3nc(N)nc(N4CCOCC4)n3)n2)cc1	5.1%
CNC(=O)c1ccc(-c2ccccc2)s1	-12.7%
CC(C)(C)NC(=O)C(c1ccccc1)N(Cc1ccco1)C(=O)c1csnn1 (stereo not given)	-0.4%
O=C(Nc1nnc(C(F)(F)F)s1)c1c(F)cccc1F	2%
COc1ccc2c(c1OC)C(=O)OC2	33.6% (active)
O=S(=O)(NCc1ccco1)c1ccc(Cl)nc1	-15.7%
CCOC(=O)c1sc(NC(=O)C(C)Sc2nnc(N)s2)nc1C (stereo not given)	-12.9%
Cc1ccnc(NC(=O)c2cc(-n3cnnc3)ccc2Cl)c1	-27%

Compound	inhibition
CC1C/C(=N\NC(N)=S)c2cc(Cl)ccc2S1 (stereo not given)	3.3%
CC1Oc2ccccc2N(CC(=O)NCc2ccc3c(c2)OCO3)C1=O (stereo not given)	-48.9%
Cc1cc(C)cc(C(=O)N2CCN=C2SCc2ccc([N+](=O)[O-])cc2)c1	41%
Cc1cc(Oc2ccccc2)nc(-c2ccccc2O)n1	-12.6%
CC1OC2(C)OC(=N)C1(C#N)C(C#N)(C#N)C2c1ccccc1 (stereo not given)	-6.3%
COc1cc(OC)cc(C(=O)N[C@H](C(=O)OCc2cc(=O)oc3cc(C)ccc23)C(C)C)c1	-34.2%
C=CCN(CC=C)CC(=O)Nc1cccc(Oc2cnccn2)c1	1.4%
CC1CC(=S)Nc2ccccc2N1Cc1ccccc1 (stereo not given)	-2.8%
O=C(Nc1nc(-c2ccccc2)cs1)c1ccc(N2CCOCC2)c([N+](=O)[O-])c1	104% (active)
CN1CCN(Cc2nc3c(c(=O)n(C)c(=O)n3C)n2CCCc2ccccc2)CC1	16.4%
CCC/C(O)=C1\C(=O)CCCC1=NCCc1c(C)[nH]c2ccc(C)cc12	-7.7%
CCOCCOC(=O)Cn1cnc2scc(-c3ccc(C)cc3)c2c1=O	-15.2%
CCCCNS(=O)(=O)c1ccc2nc(SCC(=O)c3ccc(C#N)cc3)[nH]c2c1	-14.8%
COc1ccc2ccccc2c1/C=N\NC(=O)c1ccc(C)s1	-3.2%
CC12CN3CCN(CC(C3)C1(O)CN1CCOCC1)C2 (stereo not given)	-10.8%
N/N=c1\sc2ccccc2n1-c1ccccc1	2.6%
COc1ccc(NC(=O)Cn2ncn3nc(-c4ccc(OC)cc4)cc3c2=O)cc1	-72%
Cc1ccc(CN2CCN(Cc3cccn3-c3ccc(Cl)cn3)CC2CCO)o1 (stereo not given)	-17.4%
CC(=O)NC1(c2ccccc2)CCN(c2cc(C)nc(-c3ccccc3)n2)CC1	52.2% (active)
COc1ccccc1-c1cnnc(N/N=C/c2ccc(-c3cccc(Br)c3)o2)n1	52.2% (active)
CCN(CC)C(=S)SSC(=S)N(CC)CC	91.1% (active)
CCCCn1c(NC(C)=O)c(C#N)c2nc3ccccc3nc21	22.5%
Cc1cc(C(=O)CCl)c(C)n1-c1c(C)n(C)n(-c2ccccc2)c1=O	42.5% (active)
CCOC(=O)c1sc2ccccc2c1OC(=O)c1ccccc1OC	46.4%

Compound	inhibition
COc1cc(S(=O)(=O)NCc2ccc3c(c2)OCO3)ccc1Cl	-0.2%
CC1(C)CC(=O)C2=C(C1)OC(N)=C(C#N)[C@@]21C(=O)N(CC(N)=O)c2ccccc21	-14.4%
COc1ccc(S(=O)(=O)Nc2c(NC3CCCCC3)c3ccccc3oc2=O)cc1OC	-7.5%
COc1cc(C(=O)NC(=S)N(C)Cc2ccccc2)cc(OC)c1OC	-14.8%
CCOCCCNC(=S)Nc1ccc2nc(N3CCOCC3)cc(C)c2c1	-4%
CCN(CC)CCn1c(=N)n(CC(O)c2ccco2)c2ccccc21 (stereo not given)	62% (active)
O=S(=O)(c1ccccc1)N1CCC2(CC1)OCCO2	-41.5%
CCN1CCN(c2nc3c(c(=O)n(C)c(=O)n3C)n2Cc2cccc3ccccc23)CC1	-7.8%
COc1cc(S(=O)(=O)NCc2ccncc2)c(OC)cc1C	-15.2%
Cc1ccc(N2CC(C(=O)NC3CC3)CC2=O)cc1 (stereo not given)	17.9%
O/N=C/c1ccccc1Oc1ccc(Cl)cc1	72.6% (active)
CC(/C=C/c1ccccc1)=N\NC(=O)c1ccncc1	0.4%
N#Cc1c(Cl)nsc1NC(=O)c1ccccc1	89.1% (active)
CC(C)(C)OC(=O)Nc1ncnc2c1ncn2C1OC(CO)C2OC(C)(C)OC21 (stereo not given)	1.4%
Oc1csc(Cc2nc(-c3ccc(-c4ccccc4)cc3)cs2)n1	31.2%
c1ccc(-c2nc3cnccn3c2Nc2ccc3c(c2)OCCO3)cc1	-26.2%
Cc1ccc(NC2CCCN(C(=O)c3cccc(-c4ncc[nH]4)c3)C2)cc1C (stereo not given)	-0.1%
O=C(COc1ccccc1)Nc1ccccc1NS(=O)(=O)c1cccs1	15.4%
CCOc1ccccc1NC(=O)CSc1ccccc1	-13.6%
C[n+]1cccc2c(Br)ccc([O-])c21	-5.6%
C=CCn1c(SCCCc2ccccc2)nc2c1c(=O)[nH]c(=O)n2C	-1.2%
CCCNC(=O)C/C(C)=N/NC(=O)COc1ccc(C)cc1Br	83.4% (active)
Cc1ccccc1C(=O)N1CCN(c2ccc(NC(=O)c3ccc4c(c3)OCO4)cc2)CC1	3%
